An excerpt weighted towards active compounds, which were near 12% of everything screened.
G9a inh – blocks human histone lysine methyltransferase G9a; Q96KQ7; G9a H3K9 monomethylation, AlphaScreen, 2 h; Potency, µM (titrated, usually from 102 µM), without a hit: at the top dose activity, negative = inhibition, hits mostly inhibitors; 350,000 compounds, 8.8% hits; AID 504332; also: % is scaled to controls: 0 for no effect and ±100 for the full control effect; nearly all actives have a fitted effect of over 75% in size
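G9a (20 nM) preincubated 15 min RT with compounds, then 500 nM biotinylated H3K9 peptide and 20 uM SAM added; 2 h RT reaction. Monomethyl-H3K9 product detected by AlphaScreen with anti-H3K9me1 antibody, streptavidin donor and anti-rabbit IgG acceptor beads.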
BAZ2B inh – inhibitors of human BAZ2B bromodomain; Q9UIF8; AlphaScreen BAZ2B-H3K14Ac peptide displacement; Potency, µM (series often up to 114 µM), inactives show at the highest dose activity change, negative = inhibition, usual class: inhibitors; 360,000 compounds, 4.4% hits; also: % is scaled to controls: 0 for no effect and ±100 for the full control effect; nearly all actives have a fitted effect of over 60% in size
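AlphaScreen displacement: compounds (up to 110uM) incubated 30 min at room temperature with a preformed 50 nM BAZ2B/50 nM biotinylated H3K14Ac peptide complex in PBS pH 7.4 with Tween-20. Donor and acceptor beads at 10 ug/mL final added, 20 min light-protected before reading.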
HP1b chromo inh – inhibitors of HP1-beta chromodomain binding to methylated histone tails; Potency, µM (titrated, usually from 114 µM), inactives show at the highest dose activity change, negative = inhibition, most hits filed as inhibitors; P83916; AlphaScreen HP1-beta / biotin-H3K9me3 peptide binding; 390,000 compounds, 0.56% hits; also: nearly all actives have a fitted effect of over 70% in size
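AlphaScreen: HP1-beta (50 nM) preformed 30 min with biotin-H3(1-18)K9me3 peptide (50 nM) in PBS pH 7.4, 0.01% Tween-20. Compound added for 30 min at RT, then streptavidin donor/nickel chelate acceptor beads (10 ug/mL) for 30 min.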
L3MBTL1 block – inhibitors of human L3MBTL1; Q9Y468; AlphaScreen L3MBTL1–H3K9me1 peptide binding; Potency, µM (series often up to 57.1 µM), for the others: at the highest dose activity, negative = inhibition, actives largely listed as inhibitors; 230,000 compounds, 0.66% hits; AID 485360; also: % is scaled to controls: 0 for no effect and ±100 for the full control effect; nearly all actives have a fitted effect of over 60% in size
Target sequence (Q9Y468 whole entry, looked up): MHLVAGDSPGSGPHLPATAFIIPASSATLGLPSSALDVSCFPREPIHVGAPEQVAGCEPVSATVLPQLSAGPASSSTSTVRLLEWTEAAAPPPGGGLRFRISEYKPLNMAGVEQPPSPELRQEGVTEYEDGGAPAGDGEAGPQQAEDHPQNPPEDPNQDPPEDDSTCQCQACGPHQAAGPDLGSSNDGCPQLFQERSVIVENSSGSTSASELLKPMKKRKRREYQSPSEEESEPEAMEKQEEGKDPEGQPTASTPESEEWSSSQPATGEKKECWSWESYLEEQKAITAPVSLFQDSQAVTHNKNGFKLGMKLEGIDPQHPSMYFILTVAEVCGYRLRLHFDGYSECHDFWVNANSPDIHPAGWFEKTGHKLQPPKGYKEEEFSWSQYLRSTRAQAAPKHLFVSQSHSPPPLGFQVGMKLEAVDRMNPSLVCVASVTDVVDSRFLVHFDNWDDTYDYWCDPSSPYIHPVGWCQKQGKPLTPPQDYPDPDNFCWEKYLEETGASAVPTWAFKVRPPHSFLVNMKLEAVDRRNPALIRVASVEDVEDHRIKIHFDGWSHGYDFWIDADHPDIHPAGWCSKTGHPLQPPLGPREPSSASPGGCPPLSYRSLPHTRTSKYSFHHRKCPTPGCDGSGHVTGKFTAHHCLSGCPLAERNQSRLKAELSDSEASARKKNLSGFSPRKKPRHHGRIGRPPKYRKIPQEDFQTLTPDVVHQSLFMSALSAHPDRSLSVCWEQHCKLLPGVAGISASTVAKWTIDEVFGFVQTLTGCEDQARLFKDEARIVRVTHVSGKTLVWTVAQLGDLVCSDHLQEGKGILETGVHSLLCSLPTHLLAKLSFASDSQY
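Displacement of a biotinylated histone H3(1-15) peptide monomethylated at Lys9 (75 nM) from L3MBTL1 (50 nM) was measured by AlphaScreen after a 30 min room-temperature compound incubation; cefsulodin titration served as intraplate control.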
Sfp PPTase inh – blocks B. subtilis Sfp PPTase activity; Q9F4F7; Biochemical Sfp PPTase activity, qHTS; Potency, µM, for the others: largest response in the series, negative = inhibition, hits mostly inhibitors; 310,000 compounds, 3.5% hits; AID 1490;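 also: the enzyme is Sfp with the accession as filed and its product quenches rhodamine fluorescence; 0% = enzyme reaction without inhibitor and -100% = no enzyme wells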
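Reaction rates are the 30-min fluorescence difference (ex 525, em 598 nm) in wells containing 15 nM Sfp, 5 uM rhodamine-CoA and 12.5 uM BHQ-2-YbbR at pH 7.6 with 10 mM MgCl2.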
JMJD2A Tudor – JMJD2A Tudor domain (human) inhibition; O75164; AlphaScreen JMJD2A-Tudor / H3K4me3 peptide binding; Potency, µM (top dose mostly 114 µM), inactives show at the top dose activity change, negative = inhibition, usual class: inhibitors; 390,000 compounds, 4.4% hits; AID 504339; also: % is scaled to controls: 0 for no effect and ±100 for the full control effect; nearly all actives have a fitted effect of over 50% in size
Active calls of the source: *; ? = inconclusive; · = no result given; ! = a repeat was not active; [ ] = another dose, or the depositor's remark. Calls follow the shape of the dose curve; as a rule, active = well fitted curve in the direction sought with a large enough effect; inconclusive = small, poorly fitted or top-dose-only effect, or another doubt; inactive = no such curve, though single readings can be large; an effect the other way counts as inactive or inconclusive. Potency is read from the fitted curve at half-maximal effect.

SMILES	G9a inh	BAZ2B inh	HP1b chromo inh	L3MBTL1 block	Sfp PPTase inh	JMJD2A Tudor
CC1(C)Cc2c(sc3[nH]c(=S)[nH]c(=O)c23)CO1	·	-4%	-15%	43%	?	89µM*
Cc1ccc2[nH]c3c(c2c1)CCCC3NCCO (stereo not drawn)	50µM*	?	-16%	-13%	-9%	?
COc1cn(CC(=O)Nc2c(C)cc(C)cc2C)c(CN2CCCCC2)cc1=O	5%[59 µM]	-1%	14%	·	·	-16%
Cc1ccc(C)c(CN2C(=O)C3CCCN3c3ccc(C#N)cc32)c1 (stereo not drawn)	?	1%	45%	2%	15%	5%
CC1CCC(NC(=S)NCCN(C)C)CC1 (stereo not drawn)	40µM*	50µM*	3%	-5%[11.4 µM]	?	7.9µM*
c1ccc2c(CNc3ccc(CNc4ncn[nH]4)cc3)cccc2c1	?	45µM*	?	-11%	-12%	56µM*
CC1=NOC(=O)/C1=C/c1ccc2c(c1)OCO2	56µM*	?	33%	11%	1%	-1%
O=C(CN1C(=O)C2CC=C(Cl)CC2C1=O)Nc1ccc(C(=O)O)cc1 (stereo not drawn)	13µM*	-12%	12%	?	-13%	-25%
CCOC(=O)c1cc2occc2n1Cc1c(F)cccc1Cl	?	50µM*	4%	·	-18%	-10%
O=C1N=C(N2CCCC2C(=O)O)S/C1=C\c1ccco1 (stereo not drawn)	25µM*	79µM*	?	·	-26%	?
CCN(CC)C(=O)c1nn(-c2ccc(OC)cc2)c(=O)c2c(N)scc12	·	·	·	·	·	56µM*
COCCNCC(O)CON=C1c2ccccc2-c2ccccc21 (stereo not drawn)	-25%	-17%	9%	-5%	14%	-15%
CN(C)c1ccc(S(=O)(=O)c2ccc(Cl)cc2)cc1	-1%	-3%	34%	5%	7%	2%
Cc1ccsc1C=Nc1ccc(O)cc1	13µM*	40µM*	?	?	?	79µM*
N#Cc1sc2nc(-c3cccs3)cc(-c3ccc(Cl)cc3)c2c1N	122%	76%[57.1 µM]	108%	6%	-1%	64%
CCN(CC)c1ccc(NC(=O)CCc2c(C)nc3ncnn3c2C)c(C)c1	18µM*	-17%	15%	·	·	-17%
O=Cc1cn(CC(=O)N2CCCCC2)c2ccccc12	19%[59 µM]	7%	52%	7%	14%	4%[57.1 µM]
CCC1(C(=O)OC)NC(c2ccco2)C2C(=O)N(c3ccccc3)C(=O)C21 (stereo not drawn)	9%[59 µM]	5%	54%	-10%	-12%	-5%
Cn1c(=O)c2c(-c3ccccc3)n(CCCO)cc2n(C)c1=O	-41%[59 µM]	11%	46%	·	·	-22%
O=C1C(Cl)=C(NCC2CCCO2)C(=O)N1C1CCCCC1 (stereo not drawn)	-3%[0.0925 µM]	-3%	77%	37%	40µM*	0%[57.1 µM]
COc1cccc(N2CCN(C(=O)c3cccc(NC(=O)c4nsc5ccccc45)c3)CC2)c1	-32%[59 µM]	-12%	-3%[57 µM]	·	·	-35%
Cc1nc(-c2ccccc2)sc1CCNS(=O)(=O)c1ccccc1	8%[59 µM]	-1%	25%[57 µM]	·	·	-7%
Cc1cccc(-c2nc(=S)c3c(n2Cc2ccco2)CCCC3)c1	?	-20%	1%	·	20µM*	-15%
COC(=O)CSc1nnc(NC(=O)c2ccc3c(c2)OCO3)s1	32µM*	-6%	52%	·	-7%	-6%
CCOC(=O)c1c(C)[nH]c(C)c1C(=O)COC(=O)c1ccccc1O	50µM*	-34%	7%	-2%	9%	-21%
SMILES	G9a inh	BAZ2B inh	HP1b chromo inh	L3MBTL1 block	Sfp PPTase inh	JMJD2A Tudor
CCOC(=O)c1ccc(S(=O)(=O)N2CC(=O)Nc3ccccc32)cc1	10µM*	3%	5%	·	-21%	-19%
C=CCc1cc(OC)ccc1OCCOCCC(C(=O)OCC)C(=O)OCC	65%[59 µM]	34%	134%	43%	23%	47%
NNc1nc(NCc2ccccc2)nc(N2CCOCC2)n1	2%[59 µM]	79µM*	26%	-19%	10%	?
C/C(=N/NC(=O)c1ccccn1)c1ccc(O)cc1	·	50µM*	59%	-9%	-25%	?
c1ccc2c(-c3nn[nH]n3)cccc2c1	8%[59 µM]	-5%	22%	12%	10%	-18%
CCOc1cccc(/C=N/NC(=O)c2cc(-c3cccn3C)n[nH]2)c1O	48%[0.501 µM]	50µM*	?	-15%	3%	?
O=C(Nc1ccccc1)C(Cc1ccccc1)c1ccccc1 (stereo not drawn)	·	·	44%	·	·	-3%
COc1cc(C(=O)N2CCC(c3nc4ccccc4o3)CC2)cc(OC)c1OC	1%[59 µM]	-10%	46%	·	·	-25%
Cc1ccc(/C(O)=C2\C(=O)C(=O)N(C)C2c2ccccc2[N+](=O)[O-])cc1 (stereo not drawn)	2%[0.501 µM]	0%	14%	-6%[2.29 µM]	-13%	-16%
CN1CCN(S(=O)(=O)c2cccc(C(=O)Nc3cc(C(F)(F)F)ccc3N3CCCCC3)c2)CC1	45µM*	-11%	12%	-12%	·	-31%
CC(C)CSc1nc2ccccc2n1CC(=O)O	4%	-24%	48%	-3%	0%	-16%
COc1ccc(/C=N/c2c(-c3ccco3)nc3ccccn23)cc1OC	71µM*	?	-6%	-12%	-17%	-34%
O=C1NC(=S)N(C(=O)c2ccc(F)cc2)/C1=C/c1ccccc1	10µM*	45µM*	-35%	-19%	?	40µM*
CC(=O)N1CCc2c(sc(NC(=O)CS(=O)(=O)c3ccc(F)cc3)c2C(N)=O)C1	50µM*	-35%	1%	5%	·	-10%
CSc1ccccc1OCc1cc(C(=O)N2CCN(c3ccccc3)CC2C)no1 (stereo not drawn)	15%	-20%	20%	·	-1%	-17%
COc1cc(NC(=O)c2ccc(-n3cnc4cccnc43)cc2)cc(OC)c1	-13%[59 µM]	-16%	26%	·	·	-14%
Cc1ccccc1NC(=O)CCC(=O)N/N=C/c1cc([N+](=O)[O-])ccc1O	-13%	?	20%	?	0%	-20%
O=C(O)c1ccccc1-c1ccc(/C=C/c2cc(C(F)(F)F)[nH]c(=O)n2)o1	40µM*	?	7%	-17%	-29%	-26%
COCCn1c(SCC(=O)Nc2ccc(C(C)=O)cc2)nnc1-c1ccco1	16%	-1%	35%	·	-7%	-6%
CCC(C)NC(=O)c1cccc(NC(=O)c2nsc3ccccc23)c1 (stereo not drawn)	-41%[59 µM]	-33%	30%[57 µM]	·	·	-2%
CC1(C)CC(=O)C(C=Nc2cccnc2)=C(O)C1	9%[2.33 µM]	1%	14%	-10%	-14%	4%

Source: PubChem BioAssay
